# Assay outcomes from PubChem BioAssay.
# Rows were chosen to be rich in hits. Some 3.6% of all compounds tested hit in one or more screens of this group.
# HTT prom inh – HTT promoter inhibition | HEK293 HTT promoter firefly luciferase reporter, 24 h | hit rate 0.93% among 48,000 | Potency, µM (series often up to 57.5 µM), for inactives: at the highest dose activity change, negative = inhibition, hits mostly inhibitors; also: potency is read from the fitted curve at half-maximal effect; nearly all actives have a fitted effect of over 50% in size
#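 HEK293 luciferase promoter-reporter cells (2,500/well) plated 24 h, then compounds added at up to 57.5 uM final for 24 h at 37 °C. Firefly luminescence by Dual-Glo, normalized to vehicle (0%) and zero RLU (-100%).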
# HTT-AS promoter – activators of huntingtin-antisense promoter activity; HEK293 HTT-AS promoter firefly luciferase reporter, 24 h; response scale: percent change from vehicle, -100% = no light; Potency, µM (series often up to 57.5 µM), inactives show at the highest dose activity change, positive = activation, usual class: activators; hit rate 0.24% among 48,000; also: potency is read from the fitted curve at half-maximal effect; nearly all actives have a fitted effect of over 55% in size
#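 HEK293 luciferase promoter-reporter cells (2,500/well) plated 24 h, then compounds added at up to 57.5 uM final for 24 h at 37 °C. Firefly luminescence by Dual-Glo, normalized to vehicle (0%) and zero RLU (-100%).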
# B2AR arrestin ag – ADRB2 beta-arrestin recruitment; HTLA Tango cells, beta-arrestin recruitment, luciferase luminescence, 18 h; P07550; AID 1347077; 44,000 tested, under 10 active; Potency, µM (doses to about 46.1 µM), hits mostly activators;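 also: potency is read from the fitted curve at half-maximal effect; 0% = DMSO and full agonism = EC100 isoproterenol or metaproterenol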
#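 Luminescence read-out: arrestin recruitment to recombinant beta2-AR releases tTA, inducing luciferase. Cells exposed 18 hr at 37 degrees C to up to 46 microM compound; %Activity from corrected signal, concentration-response curves classified by r2, magnitude and efficacy.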
# DRV1 agonist – GPR32 (DRV1) agonism, beta-arrestin recruitment. O75388. activation, % at 76.9 µM. AID 1346428. CHO-K1 GPR32 beta-arrestin PathHunter luminescence, 90 min; zero percent set by DMSO-only wells. hit rate 2.5% among 48,000;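 active = activation of at least 60% and not above a set upper limit, about 1 call in 100 departs from these limits; inconclusive = activation of 40% to 60%, or above that upper limit; inactive = activation under 40%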; also: 0% is about no effect
# Target sequence (O75388 whole entry, looked up): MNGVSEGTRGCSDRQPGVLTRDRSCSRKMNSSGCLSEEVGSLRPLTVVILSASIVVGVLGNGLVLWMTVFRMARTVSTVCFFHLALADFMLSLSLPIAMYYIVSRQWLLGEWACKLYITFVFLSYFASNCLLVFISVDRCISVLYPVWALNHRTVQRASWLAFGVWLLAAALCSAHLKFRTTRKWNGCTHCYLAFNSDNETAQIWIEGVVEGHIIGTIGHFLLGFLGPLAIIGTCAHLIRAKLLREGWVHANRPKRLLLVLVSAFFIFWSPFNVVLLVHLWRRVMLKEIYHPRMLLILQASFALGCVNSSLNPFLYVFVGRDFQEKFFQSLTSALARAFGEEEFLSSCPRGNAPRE
#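 Agonism was scored by beta-Gal fragment complementation (chemiluminescent read, 1 h detection at ambient temperature) reporting beta-arrestin binding to GPR32 in engineered CHO-K1 cells. Compound treatment lasted 90 min at 37 C, normalized to a DMSO basal control.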
# GALK inhibitor – inhibitors of human galactokinase (GALK) | Potency, µM (highest dose often 57.5 µM), without a hit: at the highest dose activity, negative = inhibition, usual class: inhibitors | 44,000 tested, under 10 active | recombinant GALK, Kinase-Glo ATP luminescence, 1 h | P51570;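 also: plate controls were full GALK reaction for no effect and reaction lacking GALK for full effect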
#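 Compounds were pinned into ATP buffer, then GALK-galactose mix was added (final 5 nM enzyme, 35 uM ATP, 100 uM galactose, pH 8.0). After 1 h at room temperature, Kinase-Glo Plus was added and luminescence read.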
# TSG101-PTAP inh – inhibitors of HIV-1 PTAP binding to human TSG101, validation; Fluorescence polarization, FITC-PTAP peptide/Tsg101, 20 min; 44,000 tested, under 10 active; Potency, µM (series often up to 115 µM), hits mostly inhibitors; AID 1347069; also: potency is read from the fitted curve at half-maximal effect; 0% is about no effect
#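 qHTS FP binding, 20 min r.t.: 10 uM Tsg101 domain + 50 nM FITC-PTAP peptide, pH 7.5 HEPES buffer with TCEP and EDTA.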
# Starred values were filed as active, the others as inactive; i = inactive; ? = inconclusive; . = no result given; ! = not confirmed by another sample; [ ] = dose if it differs, or a comment. Unless noted, calls follow the shape of the dose curve; as a rule, active = well fitted curve in the direction sought with a large enough effect; inconclusive = small, poorly fitted or top-dose-only effect, or another doubt; inactive = no such curve, though single readings can be large; an effect the other way counts as inactive or inconclusive.
SMILES,HTT prom inh,HTT-AS promoter,B2AR arrestin ag,DRV1 agonist,GALK inhibitor,TSG101-PTAP inh
Fc1ccc(Nc2nc3nonc3nc2Nc2cccc(C(F)(F)F)c2)cc1,1.3µM*,-95%,i,-10,-2%,i
CCOc1ccc(NS(=O)(=O)c2ccc3c(c2)NC(=O)CCS3)cc1,?,-12%,i,75*,0%,i
CCc1ccc(Nc2ncnc3sc4c(c23)CCCC4)cc1,-24%,-33%,i,-2,0%,i
O=S(=O)(Nc1ccc(OC(F)(F)F)cc1)c1ccc(N2CCCCS2(=O)=O)cc1,?,-19%,i,-9,0%,i
CCCN(CCC)CC(O)Cn1cc(/C=C/C(=O)c2ccc(Br)cc2)c2ccccc21 (stereo not given),-6%,-9%,i,7,6%,i
COc1ccccc1S(=O)(=O)Cc1ccc(C(=O)NCc2ccc(Cl)cc2)o1,?,-28%,i,98*,1%,i
CSc1ccc(CNC(=O)Cn2ccc3cc(S(=O)(=O)N4CCCC4)ccc32)cc1,?,-33%,i,20,-2%,i
N#Cc1cc(NC(=O)C(=O)O)c(Cl)c(NC(=O)C(=O)O)c1,3%,-2%,.,-16,.,.
Cc1cccc(N2CCN(C(=O)C3CCN(c4ncnc5c4nc4n5CCCCC4)CC3)CC2)c1C,?,-34%,i,6,3%,i
CC(C)c1ccc(C2CC(=O)Nc3cc4c(cc32)OCCO4)cc1 (stereo not given),?,-43%,i,29,1%,i
CC(C)(C)c1ccc(C(=O)NNc2ncnc3c2cnn3-c2ccccc2)cc1,-25%,-8%,i,104*,0%,i
O=c1[nH]sc2cc(Cl)ccc12,-36%,?,.,32,.,.
CC(C)OC(=O)C(C(=O)OC(C)C)=C1SC=CS1,8%,-6%,.,73*,.,.
Cc1ccc(CNC(=O)c2ccc3nc(SCc4ccc(F)cc4)[nH]c3c2)cc1,22µM*,-87%,i,14,-4%,i
C[C@H]1[C@@H](OC(=O)CCC(=O)O)O[C@@H]2O[C@@]3(C)CC[C@@H]4[C@H](C)CC[C@@H]1[C@@]24OO3,?,-31%,.,.,.,.
COc1ccc(OC)c(NC(=O)Cn2c(=O)n(Cc3ccco3)c(=O)c3cc(OC)c(OC)cc32)c1,-9%,-16%,i,20,-7%,i
Nc1ccc(-c2ccc3ncc4ccc(=O)n(-c5cccc(C(F)(F)F)c5)c4c3c2)cn1,?,-37%,.,.,.,.
O=C(CN1C(=O)CCSc2ccccc21)Nc1ccc(C(F)(F)F)cc1,?,-42%,i,63*,1%,i
Cc1[nH]c(C=C2C(=O)Nc3ccccc32)c(C)c1CCC(=O)O,?,-90%,.,.,.,.
Cc1cccc(C(=O)Nc2ccc3nc(SCCOc4ccccc4)sc3c2)c1,-6%,-14%,i,14,-2%,i
O=C(COc1ccccc1)NCCc1csc(-c2ccc(Cl)cc2)n1,?,-15%,i,95*,-5%,i
COc1cccc(-c2cc(C(=O)NCc3ccccc3)no2)c1,.,.,i,34,4%,i
CC(C)c1ccccc1NC(=O)CSc1nnc(COc2ccccc2Cl)o1,-36%,-18%,i,87*,1%,i
O=C(NCC(c1cccs1)S(=O)(=O)c1cccs1)c1ccc(F)c(F)c1 (stereo not given),-13%,-18%,i,95*,1%,i
COc1ccc(Nc2c3c(nc4ccc(NC(=O)/C=C/c5cc(OC)c(OC)c(OC)c5)cc24)CCCC3)cc1OC,32µM*,-77%,i,-10,-1%,i
SMILES,HTT prom inh,HTT-AS promoter,B2AR arrestin ag,DRV1 agonist,GALK inhibitor,TSG101-PTAP inh
Cc1cc(C)c(NC(=O)CN(C)S(=O)(=O)c2ccc3c(c2)CCC(=O)N3)c(C)c1,-6%,0%,i,3,10%,i
CCOc1ccc(NC(=O)Cn2c(=O)cc(C)c3c(C)nn(C)c32)cc1,-24%,-14%,i,18,-1%,i
CCC(=O)Nc1ccc2nc(SCCOc3ccc(C)cc3OC)sc2c1,-14%,-12%,i,93*,-8%,i
COc1ccc(C(=O)NC(c2ccc(Cl)cc2)c2cc(Cl)c3cccnc3c2O)cc1 (stereo not given),18µM*,-59%,i,-41,0%,i
Cc1cccc(-c2nc3c4ccccc4n(CC(=O)Nc4cccc(F)c4)c(=O)n3n2)c1,13%,22%,i,76*,-1%,i
COc1cccc([C@@H](C)NCCCc2ccccc2Cl)c1,183%,?,.,.,.,.
Cc1cc(OCCCS(C)(=O)=O)cc(C)c1-c1cccc(COc2ccc3c(c2)OC[C@H]3CC(=O)O)c1,-34%,-28%,.,.,.,.
COc1cc(CNC(=O)c2ccc3nc(CCc4ccccc4)oc3c2)cc(OC)c1OC,?,-11%,i,-29,-2%,i
Cc1nc(-c2cccc(F)c2)sc1CCNC(=O)Cc1ccc(F)cc1,-44%,-30%,i,88*,1%,i
Nc1ccc2c(c1)CN1C(=O)c3ccccc3C1=N2,-27%[25.2 µM],-52%[25.1 µM],.,14,.,.
COc1ccc(C(=O)Nc2ccc(NC(=O)c3cccs3)cc2)cc1OC,-14%,-14%,i,-31,-1%,i
Nc1c2ccccc2nc2ccccc12,?,-36%,.,-9,.,.
COc1ccc(S(=O)(=O)N2c3ccc(Cl)cc3[C@@](O)(c3ccccc3Cl)[C@H]2C(=O)N2CCC[C@@H]2C(N)=O)cc1OC,-13%,-9%,.,?,.,.
CCCc1nnc(NC(=O)Nc2ccccc2Cl)s1,48%,3.5µM*,i,-17,-7%,i
CC(NC(=O)CSc1nc(-c2cccc(Cl)c2)nc2cc(=O)[nH]n12)c1nc2ccccc2n1C (stereo not given),.,.,i,69*,-3%,i
COc1cc2nccc(Oc3ccc(NC(=O)C4(C(=O)Nc5ccc(F)cc5)CC4)cc3)c2cc1OC,-21%,-26%,.,.,.,.
